Reference: PubChem BioAssay (Tox21)
Inconclusive results are not listed. The source made the active and inactive calls. Unless noted, calls come from the whole dose curve.

Key:
[1] = Nuclear factor erythroid 2-related factor 2/antioxidant responsive element (Nrf2/ARE) small molecule agonists: qHTS cell viability counter screen in human keratinocytes (AID 1919968; active = well fitted curve in the direction sought with a large enough effect in the repeat runs; an effect the other way counts as inactive or inconclusive; note: nearly all actives have a fitted effect of over 55% in size)
Summary of the method: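 Seed 1,500 KeratinoSens cells per well, then incubate 5 h at 37 C/5% CO2. Add compounds in DMSO and incubate 23 h. Add CellTiter-Fluor, wait 1 h and read fluorescence.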

[2] = Nuclear factor erythroid 2-related factor 2/antioxidant responsive element (Nrf2/ARE) small molecule agonists: luciferase reporter gene qHTS assay in human keratinocytes (AID 1919969); note: nearly all actives have a fitted effect of over 35% in size; note: potency is the fitted concentration of half-maximal effect
[3] = biological target: Gonadotropin-releasing hormone receptor (Homo sapiens) (UniProt P30968); test: Human gonadotropin-releasing hormone receptor (GnRHR) small molecule agonists, calcium flux assay in GnRHR-HEK293 cells (AID 1920063); note: nearly all actives have a fitted effect of over 35% in size
Summary of the method: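 Cells: HEK293 stably expressing human GnRHR. Steps: overnight (18 h) culture, 1 h calcium dye loading at 37 C, compound addition, kinetic fluorescence read at 480/540 nm. Each compound tested at 15 concentrations in triplicate.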

[4] = biological target: KiSS-1 receptor (Homo sapiens) (UniProt Q969F8); test: Human kisspeptin (KISS1R) small molecule agonists, calcium flux assay in KISS1R-HEK293 cells (AID 1920064; active = well fitted curve in the direction sought with a large enough effect in the repeat runs; an effect the other way counts as inactive or inconclusive)
Summary of the method: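 Cells plated and incubated 18 h; dye added, 1 h at 37 C; compounds in DMSO pinned in; signal read at 480/540 nm every second for 3 min. Each compound tested at 15 concentrations in triplicate.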

[5] = G protein-coupled receptor (GPCR) small molecule agonists, calcium flux assay: HEK293 wild type cell line counter screen (AID 1920065)
Summary of the method: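 Counter-screen of the Tox21 10K library for non-specific calcium release: dye-loaded cells received compounds in DMSO and were monitored by kinetic fluorescence (480/540 nm, 3 min). Fifteen concentrations, run in triplicate.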

[6] = p53 small molecule agonists, cell-based qHTS assay with human liver microsomes (AID 1963577);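 note: p53 response element beta-lactamase reporter cells with liver microsomes plus NADPH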
Summary of the method: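 Steps: plate p53RE-bla cells, incubate 5 h at 37 C; add compound in DMSO; add microsomes (0.5 mg/mL final) and NADPH (0.5 mg/mL final); incubate 16 h at 37 C; add LiveBLAzer, 2 h RT; read fluorescence.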

[7] = p53 small molecule agonists, cell-based qHTS assay with rat liver microsomes (AID 1963578)
Summary of the method: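 Metabolic activation is supplied by rat liver microsomes with NADPH (each 0.5 mg/mL final). p53RE-bla cells incubate with compound 16 h at 37 C; reporter activity is measured by LiveBLAzer fluorescence.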

[8] = p53 small molecule agonists, cell-based qHTS assay with human liver microsomes: qHTS cell viability counter screen (AID 1963579); note: nearly all actives have a fitted effect of over 45% in size
Summary of the method: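 After the 460/530 nm beta-lactamase read, CellTiter-Glo was added to the same wells and luminescence measured after 30 min at room temperature, giving viability of p53RE-bla cells treated 16 h with compounds plus microsomes and NADPH.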

[9] = p53 small molecule agonists, cell-based qHTS assay with rat liver microsomes: qHTS cell viability counter screen (AID 1963580); note: nearly all actives have a fitted effect of over 45% in size
Summary of the method: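 p53RE-bla HCT-116 cells were exposed 16 h at 37 C to compounds with rat liver microsomes (0.5 mg/mL) and NADPH (0.5 mg/mL). Viability was measured in the same wells as ATP content by CellTiter-Glo luminescence.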

[10] = p53 small molecule agonists, cell-based qHTS assay: qHTS cell viability counter screen (AID 1963581); note: nearly all actives have a fitted effect of over 45% in size
Summary of the method: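 Cells: HCT-116 with p53 response element-driven beta-lactamase. Treatment: 16 h, 37 C, compounds in DMSO. Read: CellTiter-Glo luminescence after 30 min RT.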

[11] = p53 small molecule agonists, cell-based qHTS assay (AID 1963582; active = well fitted activation curve with a large enough effect in the signal ratio in the repeat runs, not every such curve was filed as active; the % refers to the signal ratio)
Summary of the method: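 Quantitative HTS in p53RE-bla cells: after a 5 h settling period, compounds delivered in DMSO were left on cells for 16 h at 37 C, and reporter induction was measured as fluorescence following 2 h substrate loading.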

[12] = biological target: 5-hydroxytryptamine receptor 2A (Homo sapiens) (UniProt P28223); test: 5-hydroxytryptamine receptor 2A (HTR2A) small molecule antagonists, cell-based qHTS assay (AID 1963586); note: nearly all actives have a fitted effect of over 45% in size
Summary of the method: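 Antagonist-mode intracellular calcium assay: DOI (4 nM) added after 5 min compound pre-incubation at room temperature to dye-loaded HTR2A-CHO cells. Fluorescence followed for 3 min, sampled every second.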

[13] = biological target: 5-hydroxytryptamine receptor 2A (Homo sapiens) (UniProt P28223); test: 5-hydroxytryptamine receptor 2A (HTR2A) small molecule agonists, cell-based qHTS assay (AID 1963587); note: nearly all actives have a fitted effect of over 30% in size
Summary of the method: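 CHO cells stably expressing human HTR2A, plated 18 h, loaded with calcium dye 1 h at 37 C. Agonist mode: compounds added and intracellular calcium fluorescence recorded kinetically for 2 min at 1 sec intervals.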

[14] = biological target: Muscarinic acetylcholine receptor M1 (Homo sapiens) (UniProt P11229); test: Cholinergic receptor muscarinic 1 (CHRM1) small molecule antagonists, cell-based qHTS assay (AID 1963588); note: nearly all actives have a fitted effect of over 40% in size; note: potency is the fitted concentration of half-maximal effect
Summary of the method: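 CHRM1-CHO calcium-flux assay, antagonist mode. Cells were seeded 18 h, dye-loaded 1 h at 37 C and given compound for 5 min at RT, then acetylcholine was added at 50nM. FDSS fluorescence was read 3 min; 15 concentrations, three runs.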

[15] = biological target: Muscarinic acetylcholine receptor M1 (Homo sapiens) (UniProt P11229); test: Cholinergic receptor muscarinic 1 (CHRM1) small molecule agonists, cell-based qHTS assay (AID 1963589); note: nearly all actives have a fitted effect of over 35% in size
Summary of the method: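 Agonist-mode qHTS in CHO cells stably carrying human muscarinic M1. Intracellular calcium is tracked by fluorescence every second after compound transfer; each compound runs at 15 concentrations in three independent runs.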

[16] = cAMP Responsive Elements (CRE) small molecule agonists, cell-based qHTS assay (AID 1963590)
Summary of the method: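 Agonist mode qHTS in CRE-bla HEK 293T cells: compounds dosed from DMSO for 3 h at 37 C/5% CO2, followed by LiveBLAzer B/G FRET substrate for 2 h at room temperature.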

[17] = cAMP Responsive Elements (CRE) small molecule antagonists, cell-based qHTS assay (AID 1963591; active = well fitted inhibition curve with a large enough effect in the signal ratio in the repeat runs, not every such curve was filed as active; the % refers to the signal ratio)
Summary of the method: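 Antagonist mode: test compounds are co-incubated with the adenylyl cyclase activator NKH477 (0.25 uM final) on CRE-bla HEK293T cells for 3 h at 37 °C, followed by LiveBLAzer substrate loading.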

[18] = biological target: Beta-2 adrenergic receptor (Homo sapiens) (UniProt P07550); test: Adrenergic beta2 receptor (ADRB2) small molecule antagonists, cell-based qHTS assay (AID 1963592); note: series mostly up to about 92 µM; nearly all actives have a fitted effect of over 50% in size
Summary of the method: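 Cells (CHO, stable ADRB2 overexpression) incubated 18-20hr at 37C; compounds added from DMSO; agonist mix (1nM isoproterenol, 100uM IBMX, 25uM Ro-20-1724) added; 0.5hr RT; d2-cAMP and anti-cAMP-cryptate added; 1hr RT; 665/615 nm read.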

[19] = biological target: D(2) dopamine receptor (Homo sapiens) (UniProt P14416); test: Dopamine D2 receptor (DRD2) small molecule agonists, cell-based qHTS assay (AID 1963594); note: nearly all actives have a fitted effect of over 35% in size
Summary of the method: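 HEK293 cells stably expressing human DRD2, pre-treated with PDE inhibitor Ro20-1724 (0.1 mM final) and compound 10 min at room temperature, then stimulated with NKH477 (200nM […]) for 30 min. cAMP read by HTRF (665/620 nm).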

[20] = biological target: D(2) dopamine receptor (Homo sapiens) (UniProt P14416); test: Dopamine D2 receptor (DRD2) small molecule antagonists, cell-based qHTS assay (AID 1963595; active = well fitted inhibition curve with a large enough effect in the signal ratio in the repeat runs, with a control signal flat; the % refers to the signal ratio)
Summary of the method: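 HEK293 cells stably expressing DRD2 were preincubated with 0.1 mM Ro20-1724, then with compound for 10 min at room temperature. Cells were stimulated with 200 nM NKH477 plus 12 nM quinpirole for 30 min, and cAMP was read by HTRF.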
% is set by controls: 0 for no effect and ±100 for the full control effect.

Sequence of Beta-2 adrenergic receptor (Homo sapiens) (P07550 whole entry, looked up): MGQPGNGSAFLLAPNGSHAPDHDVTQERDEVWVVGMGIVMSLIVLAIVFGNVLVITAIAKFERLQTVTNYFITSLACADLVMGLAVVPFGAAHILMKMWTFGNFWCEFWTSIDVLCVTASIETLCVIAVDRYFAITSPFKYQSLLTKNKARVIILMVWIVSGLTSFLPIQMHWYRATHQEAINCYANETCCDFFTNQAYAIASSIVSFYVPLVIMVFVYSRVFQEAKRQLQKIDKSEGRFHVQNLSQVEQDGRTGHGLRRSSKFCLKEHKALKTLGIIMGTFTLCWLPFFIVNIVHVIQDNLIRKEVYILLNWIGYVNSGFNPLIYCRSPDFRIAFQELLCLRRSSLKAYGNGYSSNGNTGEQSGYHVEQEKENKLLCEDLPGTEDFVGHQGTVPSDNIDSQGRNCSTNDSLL
Sequence of Muscarinic acetylcholine receptor M1 (Homo sapiens) (P11229 whole entry, looked up): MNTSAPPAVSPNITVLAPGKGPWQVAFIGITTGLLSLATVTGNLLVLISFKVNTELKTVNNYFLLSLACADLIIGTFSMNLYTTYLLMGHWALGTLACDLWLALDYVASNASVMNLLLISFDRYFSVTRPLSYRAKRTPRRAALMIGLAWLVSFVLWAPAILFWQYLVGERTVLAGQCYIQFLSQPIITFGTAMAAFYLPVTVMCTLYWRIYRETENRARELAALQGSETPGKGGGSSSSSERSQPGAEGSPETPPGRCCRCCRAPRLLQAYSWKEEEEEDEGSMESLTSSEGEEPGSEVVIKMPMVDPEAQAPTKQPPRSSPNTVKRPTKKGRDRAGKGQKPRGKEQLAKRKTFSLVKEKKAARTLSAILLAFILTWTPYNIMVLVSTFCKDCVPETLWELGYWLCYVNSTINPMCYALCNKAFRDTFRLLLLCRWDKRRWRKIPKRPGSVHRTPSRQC
Sequence of KiSS-1 receptor (Homo sapiens) (Q969F8 whole entry, looked up): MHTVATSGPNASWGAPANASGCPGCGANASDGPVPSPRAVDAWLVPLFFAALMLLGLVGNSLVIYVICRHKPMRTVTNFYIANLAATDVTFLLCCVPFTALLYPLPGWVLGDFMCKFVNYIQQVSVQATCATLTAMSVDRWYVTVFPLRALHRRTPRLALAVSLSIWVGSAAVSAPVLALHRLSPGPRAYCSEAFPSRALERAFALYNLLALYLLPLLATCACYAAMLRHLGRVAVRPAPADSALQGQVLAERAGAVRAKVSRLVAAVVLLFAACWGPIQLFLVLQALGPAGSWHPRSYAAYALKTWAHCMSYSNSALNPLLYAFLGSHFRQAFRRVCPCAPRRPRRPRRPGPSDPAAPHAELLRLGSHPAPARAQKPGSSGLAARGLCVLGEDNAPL
Sequence of Gonadotropin-releasing hormone receptor (Homo sapiens) (P30968 whole entry, looked up): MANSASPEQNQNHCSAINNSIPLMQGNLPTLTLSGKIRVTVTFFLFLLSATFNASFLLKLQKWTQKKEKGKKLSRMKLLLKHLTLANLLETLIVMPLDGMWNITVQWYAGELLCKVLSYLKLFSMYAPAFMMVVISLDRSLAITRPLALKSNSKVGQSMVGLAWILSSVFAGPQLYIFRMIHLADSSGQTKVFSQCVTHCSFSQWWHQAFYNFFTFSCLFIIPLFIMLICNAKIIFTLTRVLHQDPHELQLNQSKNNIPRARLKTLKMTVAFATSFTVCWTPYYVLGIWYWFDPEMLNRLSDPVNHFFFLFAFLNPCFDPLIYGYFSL
Sequence of 5-hydroxytryptamine receptor 2A (Homo sapiens) (P28223 whole entry, looked up): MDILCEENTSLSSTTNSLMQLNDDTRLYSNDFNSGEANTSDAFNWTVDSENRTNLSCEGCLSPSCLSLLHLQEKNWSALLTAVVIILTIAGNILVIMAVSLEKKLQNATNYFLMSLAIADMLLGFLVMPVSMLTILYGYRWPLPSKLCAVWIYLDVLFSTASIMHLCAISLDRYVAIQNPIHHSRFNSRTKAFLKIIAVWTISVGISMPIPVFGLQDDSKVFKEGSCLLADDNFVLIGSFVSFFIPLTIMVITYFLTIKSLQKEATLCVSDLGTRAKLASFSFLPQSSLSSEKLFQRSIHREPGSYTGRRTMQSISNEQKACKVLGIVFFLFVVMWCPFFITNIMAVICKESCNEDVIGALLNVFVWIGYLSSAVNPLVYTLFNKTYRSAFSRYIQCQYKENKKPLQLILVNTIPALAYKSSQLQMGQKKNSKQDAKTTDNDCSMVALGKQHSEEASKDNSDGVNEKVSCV
Sequence of D(2) dopamine receptor (Homo sapiens) (P14416 whole entry, looked up): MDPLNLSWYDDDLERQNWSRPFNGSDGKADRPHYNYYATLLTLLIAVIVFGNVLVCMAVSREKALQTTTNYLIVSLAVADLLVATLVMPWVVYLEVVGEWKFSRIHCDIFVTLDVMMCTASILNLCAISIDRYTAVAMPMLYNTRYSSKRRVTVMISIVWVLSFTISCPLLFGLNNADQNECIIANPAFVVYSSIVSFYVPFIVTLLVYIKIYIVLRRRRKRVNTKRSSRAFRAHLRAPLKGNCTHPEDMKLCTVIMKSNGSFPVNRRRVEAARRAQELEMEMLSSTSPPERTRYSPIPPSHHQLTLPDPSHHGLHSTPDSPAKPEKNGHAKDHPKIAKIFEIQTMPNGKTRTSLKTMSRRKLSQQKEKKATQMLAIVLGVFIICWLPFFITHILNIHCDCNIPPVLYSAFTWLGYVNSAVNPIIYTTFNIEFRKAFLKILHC

COc1cc(Cl)ccc1Cl
inactive: Potency [1] | Potency [2] | Potency [3] | Potency [4] | Potency [5] | Potency [6] | Potency [7] | Potency [8] | Potency [9] | Potency [10] | Potency [11] | Potency [12] | Potency [13] | Potency [14] | Potency [15] | Potency [16] | Potency [17] | Potency [18] | Potency [19] | Potency [20]

CC(C)S
inactive: Potency [1] | Potency [2] | Potency [3] | Potency [4] | Potency [5] | Potency [6] | Potency [7] | Potency [8] | Potency [9] | Potency [10] | Potency [11] | Potency [12] | Potency [13] | Potency [14] | Potency [15] | Potency [16] | Potency [17] | Potency [18] | Potency [19] | Potency [20]

O=C(O)Cc1cccc(-c2cc(CCCCCCc3ccc(O[C@H]4O[C@H](CO)[C@@H](O)[C@H](O)[C@@H]4O)c(-c4cccc(CC(=O)O)c4)c3)ccc2O[C@H]2O[C@H](CO)[C@@H](O)[C@H](O)[C@@H]2O)c1
inactive: activity change, negative = cytotoxicity [1] -1.5% [at 0.349 µM] | activity, positive = activation [2] -5.74% [at 0.349 µM] | activity change [3] -0.17% [at 0.217 µM, active compounds read high] | activation [4] -0.687% [at 0.29 µM] | activation [5] -0.122% [at 0.217 µM] | activation [6] -2.66% [at 0.249 µM] | activation [7] 1.81% [at 0.249 µM] | activity change, negative = cytotoxicity [8] 0.362% [at 0.249 µM] | activity change, negative = cytotoxicity [9] 2.63% [at 0.249 µM] | activity change, negative = cytotoxicity [10] -10.7% [at 0.249 µM] | activation [11] -0.0536% [at 0.249 µM] | activity, negative = inhibition [12] 2.29% [at 0.233 µM] | activation [13] 17.6% [at 0.292 µM] | activity, negative = inhibition [14] 12.9% [at 0.232 µM] | activation [15] -0.265% [at 0.29 µM] | activation [16] 1% [at 0.349 µM] | activity change, negative = inhibition [17] -10.4% [at 0.349 µM] | activity change, negative = inhibition [18] 2.66% [at 0.349 µM] | activation [19] -1.23% [at 0.349 µM] | activity change, negative = inhibition [20] -1.71% [at 0.348 µM]

CCC(=O)c1ccc(O)cc1
inactive: Potency [1] | Potency [2] | Potency [3] | Potency [4] | Potency [5] | Potency [6] | Potency [7] | Potency [8] | Potency [9] | Potency [10] | Potency [11] | Potency [12] | Potency [13] | Potency [14] | Potency [15] | Potency [16] | Potency [17] | Potency [18] | Potency [19] | Potency [20]

CC(C)CCCCOC(=O)c1ccccc1C(=O)OCCCCC(C)C
inactive: Potency [1] | Potency [2] | Potency [3] | Potency [4] | Potency [5] | Potency [6] | Potency [7] | Potency [8] | Potency [9] | Potency [10] | Potency [11] | Potency [12] | Potency [13] | Potency [14] | Potency [15] | Potency [16] | Potency [17] | Potency [18] | Potency [19] | Potency [20]

Oc1ccc(O)c2c(O)cccc12
inactive: Potency [1] | Potency [2] | Potency [3] | Potency [4] | Potency [5] | Potency [6] | Potency [7] | Potency [8] | Potency [9] | Potency [10] | Potency [11] | Potency [12] | Potency [13] | Potency [14] | Potency [15] | Potency [16] | Potency [17] | Potency [18] | Potency [19] | Potency [20]

CCCCCCCCCOCC1CO1 (stereo not given)
inactive: Potency [1] | Potency [2] | Potency [3] | Potency [4] | Potency [5] | Potency [6] | Potency [7] | Potency [8] | Potency [9] | Potency [10] | Potency [11] | Potency [12] | Potency [13] | Potency [14] | Potency [15] | Potency [16] | Potency [17] | Potency [18] | Potency [19] | Potency [20]

c1ccc2nccnc2c1
inactive: Potency [1] | Potency [2] | Potency [3] | Potency [4] | Potency [5] | Potency [6] | Potency [7] | Potency [8] | Potency [9] | Potency [10] | Potency [11] | Potency [12] | Potency [13] | Potency [14] | Potency [15] | Potency [16] | Potency [17] | Potency [18] | Potency [19] | Potency [20]

c1cnccn1
inactive: Potency [1] | Potency [2] | Potency [3] | Potency [4] | Potency [5] | Potency [6] | Potency [7] | Potency [8] | Potency [9] | Potency [10] | Potency [11] | Potency [12] | Potency [13] | Potency [14] | Potency [15] | Potency [16] | Potency [17] | Potency [18] | Potency [19] | Potency [20]

Cc1cc(O)c(Cl)cc1C
inactive: Potency [1] | Potency [2] | Potency [3] | Potency [4] | Potency [5] | Potency [6] | Potency [7] | Potency [8] | Potency [9] | Potency [10] | Potency [11] | Potency [12] | Potency [13] | Potency [14] | Potency [15] | Potency [16] | Potency [17] | Potency [18] | Potency [19] | Potency [20]

CCCOC(C(=O)OC1CCN(C)CC1)(c1ccccc1)c1ccccc1
active: Potency [2] 10.6 µM | Potency [14] 0.729 µM
inactive: Potency [1] | Potency [3] | Potency [4] | Potency [5] | Potency [6] | Potency [7] | Potency [8] | Potency [9] | Potency [10] | Potency [11] | Potency [12] | Potency [13] | Potency [15] | Potency [16] | Potency [17] | Potency [18] | Potency [19] | Potency [20]

C[Si](C)(C)O[Si](C)(C)O[Si](C)(C)C
inactive: Potency [1] | Potency [2] | Potency [3] | Potency [4] | Potency [5] | Potency [6] | Potency [7] | Potency [8] | Potency [9] | Potency [10] | Potency [11] | Potency [12] | Potency [13] | Potency [14] | Potency [15] | Potency [16] | Potency [17] | Potency [18] | Potency [19] | Potency [20]
